# Sampled rows, rich in hits. Any-hit rate of the full collection: about 19%.
# Marburg entry inh: qHTS for inhibitors of binding or entry into cells for Marburg Virus | Marburg virus pseudotyped entry inhibition, cell reporter | Potency, µM (titrated, usually from 37.8 µM), for inactives: top-dose activity change, negative = inhibition, hits mostly inhibitors | 300,000 compounds, 1.8% hits; calls by dose curve; tested in HEK293 cells; further: potency means the concentration at half of the fitted maximal effect; on the % scale 0 is the no-effect control and ±100 the full control effect
# Shiga inhibitor: A qHTS for Small Molecule Inhibitors of Shiga Toxin; Vero cells, Shiga toxin protein synthesis inhibition reporter; 290,000 compounds, 9.2% hits; inhibition, % at 38.7 µM; in the data active means inhibition mostly above about 28%, no sharp cut-off; inactive means mostly below about 43%; further: 0% is about no effect
# Pf growth 96h: Primary qHTS for delayed death inhibitors of the malarial parasite plastid, 96 hour incubation. 320,000 compounds, 6.9% hits. P. falciparum luciferase reporter growth, 96 h. Potency, µM (highest dose often 28.7 µM), for inactives: at the highest dose activity change, negative = inhibition, most hits filed as inhibitors; further: potency means the concentration at half of the fitted maximal effect; on the % scale 0 is the no-effect control and ±100 the full control effect
#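 P. falciparum expressing integrated firefly luciferase grown in erythrocytes (2% hematocrit, 0.05% parasitemia final) with compounds for 96 hours at 37 C, 5% CO2. Growth inhibition read as loss of luminescence after adding luciferase detection reagent.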
# Cycloheximide cs: Cycloheximide Counterscreen for Small Molecule Inhibitors of Shiga Toxin | cell reporter, cycloheximide protein synthesis inhibition counterscreen | max response, % | 300,000 compounds, 12% hits; in the data active means max response mostly above about 13%, no sharp cut-off; inactive means mostly below about 14%; further: read at 38.3 µM for the half of the compounds with a filed dose; 0% is about no effect
# Pf growth 48h: Primary qHTS for delayed death inhibitors of the malarial parasite plastid, 48 hour incubation | P. falciparum luciferase growth in erythrocytes, 48 h | Potency, µM (series often up to 28.7 µM), inactives show top-dose activity change, negative = inhibition, usual class: inhibitors | 310,000 compounds, 5.9% hits; further: potency means the concentration at half of the fitted maximal effect; on the % scale 0 is the no-effect control and ±100 the full control effect
#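 Erythrocytes infected with P. falciparum carrying an integrated firefly luciferase reporter (2% hematocrit, 0.1% parasitemia final) were exposed to compounds in RPMI 1640 with 0.5% Albumax at 37 C, 5% CO2. Growth inhibition was scored as reduced luminescence.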
# LASV entry inh: qHTS for Inhibitors of binding or entry into cells for Lassa Virus; Lassa virus pseudotype entry inhibition, cell reporter; Potency, µM (doses to about 37.9 µM), inactives show at the top dose activity change, negative = inhibition, hits mostly inhibitors; 300,000 compounds, 1.2% hits; calls by dose curve; tested in HEK293 cells; further: potency means the concentration at half of the fitted maximal effect; on the % scale 0 is the no-effect control and ±100 the full control effect; nearly all actives have a fitted effect of over 50% in size
# Numbers without * were called inactive; i = inactive; ? = inconclusive; nt = no result given; ! = not active in a repeat; [ ] = another dose, or the depositor's remark. Unless noted, the call rests on the fitted dose curve; in most records, active means well fitted inhibition curve with a large enough effect; inconclusive means small, poorly fitted or top-dose-only effect, or another doubt; inactive means no such curve, though single readings can be large or run the other way.
SMILES,Marburg entry inh,Shiga inhibitor,Pf growth 96h,Cycloheximide cs,Pf growth 48h,LASV entry inh
CS(=O)(=O)Nc1ccc(C(=O)Nc2ccc(S(=O)(=O)Nc3nccs3)cc2)cc1,13.9%,5.1,?,13.3,-6.2%,4.4%
Cc1cc(=O)oc2cc(NC(=O)C(C)N3C(=O)C4CCCCC4C3=O)ccc12 (stereo not given),?,nt,-24.7%,nt,-5.0%,16.7%
Cc1ccc(CN2CCNC(=O)C2CC(=O)N(C)CCc2ccccc2)cc1 (stereo not given),-7.7%[46.1 µM],0.9,7.38µM*,-1.2,?,?
COc1ccccc1C1CC(c2ccccc2)=NN1C(=O)c1ccccc1 (stereo not given),nt,-5.0,1.1%,-7.6,0.37µM*,nt
O=C(CSc1nccn1Cc1ccccc1)NC1CCCC1,10.2%,17.7,10.0%,25.2*,0.0%,7.1%
CCOc1ccc(S(=O)(=O)N2CCC(C(=O)NCc3ccccc3CN3CCCC3)CC2)cc1,nt,nt,13.1µM*,nt,9.28µM*,nt
COc1cc2c(cc1OC)CN(c1ccc3ccccc3n1)CC2,-19.3%[46.1 µM],87.6*,?,41.5*,11.7µM*,27.7%
CCC(=O)N1CCc2cc(S(=O)(=O)NC(C(=O)NC(C)c3ccccc3)C(C)C)ccc21 (stereo not given),1.4%,-19.4,-7.7%,-3.7,0.4%,-10.3%
COc1ccc(/C=N/NC(=O)c2cccnc2)cc1CN1CCc2cc(OC)c(OC)cc2C1C (stereo not given),-12.6%[46.1 µM],-1.4,?,5.0,?,13.2%
COCCN1CC(=O)N(c2cccc(C)c2C)C(c2ccc(Cl)cc2)C1=O (stereo not given),?,-7.9,14.8%,-1.8,-4.1%,-4.3%
Cc1cccc(C)c1NC(=O)Cn1c(=O)n(CCCC(=O)NC2CCN(Cc3ccccc3)CC2)c(=O)c2ccccc21,20.3%[46.1 µM],-7.4,1.8%,-2.3,-85.2%,4.9%
CC(=O)/C(N)=N/Nc1cccc(Cl)c1,-10.0%,-7.1,-16.9%,-5.6,16.6%,25.0%
COc1ccccc1CN1CC(C(=O)NCCc2ccccc2Cl)CCC1=O (stereo not given),nt,59.4*,22.4%,38.1*,0.2%,nt
CC(C)OC(=O)CN1CCN(S(=O)(=O)c2cc(Cl)ccc2Cl)CC1,?,-7.7,0.0%,-2.8,-14.3%,-12.0%
Cc1cccc(CSc2ccc(-c3ccco3)nn2)c1,-1.3%,19.5,-13.9%,16.6*,104.0%,11.2%
O=C(CN1C(=O)CCS(=O)(=O)c2ccccc21)NCc1ccccc1,-1.9%,8.4,2.62µM*,3.3,2.1%,-8.7%
COC(=O)c1ccc(COC(=O)c2ccccn2)cc1,-12.8%,85.6*,nt,38.3*,2.6%,11.4%
COC(=O)c1ccc(-c2ccc(F)cc2)nc1C,?,72.7*,98.2%,112.3*,218.4%,?
Cc1ccc(S(=O)(=O)c2[nH]c(-c3ccccc3)nc2SCC(=O)O)cc1,-4.5%[46.1 µM],nt,nt,nt,nt,-16.7%[46.1 µM]
COc1ccc(CN(CC(=O)NCc2ccccc2)C(=O)c2csnn2)cc1,nt,-1.8,-4.2%,-2.3,15.0%,nt
Cn1c(=O)c(C(=O)COC(=O)c2cc(-c3ccccc3)nc3ccccc23)c(N)n(Cc2ccccc2)c1=O,-26.8%,-2.8,?,-2.1,?,4.0%
CC(=O)c1c(C)[nH]c(C(=O)CN2C(=O)NC(C)(c3ccc4c(c3)OCCO4)C2=O)c1C (stereo not given),-7.4%,nt,-2.3%,nt,3.1%,-5.2%
CN1C[C@H](CNC(=O)OCc2ccccc2)C[C@@H]2c3cccc4c3c(cn4C)C[C@H]21,5.62µM*,-7.5,2.94µM*!,-3.7,10.4µM*,23.1µM*
CC(=O)NC1C(=O)SC1(C)C (stereo not given),nt,-29.6,42.9%,-2.8,22.6%,nt
COc1ccc(Cc2noc(-c3ccccc3)n2)cc1OC,nt,59.0,33.0%,10.9,14.9%,nt
O=C(Nc1ccc(Cl)cc1)c1cc2c(cc1O)[nH]c1ccccc12,7.94µM*,39.3,?,4.9,10.4µM*,?
CC(C)S(=O)(=O)c1csc(NC(=O)Nc2ccc(Cl)cc2)c1,?,0.4,10.4µM*,1.0,?,7.4%[46.1 µM]
COc1ccc(-c2sc3cc4c(cc3c2C#CC2(N)CCCCC2)OCO4)cc1,nt,nt,?,nt,13.1µM*,nt
O=C(N/N=C/c1ccncc1)c1cc([N+](=O)[O-])cc([N+](=O)[O-])c1O,19.3%,3.9,?,-0.3,-19.9%,4.1%
CC(C)=NOC(=O)c1c(C)noc1-c1snnc1C,13.8%[46.1 µM],-12.1,1.85µM*,-1.8,1.65µM*,14.1%

# Screens as filed in PubChem.
